For eight compounds, inhibition results are on record in ChEMBL document CHEMBL1961873, “Compounds: GSK PKIS; Assays: Nanosyn kinase panel” (2012).

The target of assay [1] is Casein kinase I isoform gamma-2 (Homo sapiens) (UniProt P78368). To be noted: at 1 µM.
Assay [2] has as its target Casein kinase I isoform gamma-3 (Homo sapiens) (UniProt Q9Y6M4). The conditions noted are these: at 0.1 µM.
The target is the same in assay [3]. To be noted: at 1 µM.
Assay [4] addresses Cyclin-dependent kinase 1 (Homo sapiens) (UniProt P06493). To be noted: at 0.1 µM.
Assay [5] shares this target. The conditions noted are these: at 1 µM.
Assay [6] concerns the target Cyclin-dependent kinase 2 (Homo sapiens) (UniProt P24941). To be noted: at 0.1 µM.
For assay [7] the target is unchanged. To be noted: at 1 µM.
Assay [8] has the same target. The conditions noted are these: at 0.1 µM. The source holds these as a separate data set.
The target is the same in assay [9]. To be noted: at 1 µM. This is another data set of the same source.
The target of assay [10] is T1, CDK3/Cyclin E (Homo sapiens) (UniProt P24864+Q00526). The conditions noted are these: at 0.1 µM.
T1 sequence (P24864 whole entry, looked up): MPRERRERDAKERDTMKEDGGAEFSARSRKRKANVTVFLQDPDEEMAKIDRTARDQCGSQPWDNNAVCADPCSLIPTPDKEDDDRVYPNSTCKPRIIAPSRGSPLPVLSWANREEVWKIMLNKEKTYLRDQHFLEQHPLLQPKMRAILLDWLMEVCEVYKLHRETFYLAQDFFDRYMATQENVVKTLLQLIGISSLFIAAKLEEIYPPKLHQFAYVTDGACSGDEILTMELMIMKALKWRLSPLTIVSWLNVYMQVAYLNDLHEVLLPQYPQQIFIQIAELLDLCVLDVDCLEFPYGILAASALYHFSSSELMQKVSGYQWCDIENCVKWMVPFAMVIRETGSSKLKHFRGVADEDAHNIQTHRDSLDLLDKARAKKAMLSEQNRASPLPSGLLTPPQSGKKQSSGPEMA
T1 sequence (Q00526 whole entry, looked up): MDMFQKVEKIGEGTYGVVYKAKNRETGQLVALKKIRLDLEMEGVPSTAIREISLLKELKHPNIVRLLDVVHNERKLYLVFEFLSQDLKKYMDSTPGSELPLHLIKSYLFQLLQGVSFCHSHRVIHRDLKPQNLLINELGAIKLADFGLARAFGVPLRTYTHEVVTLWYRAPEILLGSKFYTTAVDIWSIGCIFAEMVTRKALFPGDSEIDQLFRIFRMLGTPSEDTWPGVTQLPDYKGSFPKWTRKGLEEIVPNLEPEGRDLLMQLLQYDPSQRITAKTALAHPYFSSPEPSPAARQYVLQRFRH
Assay [11] deals with T1, CDK3/Cyclin E (Homo sapiens). To be noted: at 1 µM.
For assay [12], the target named is Cyclin-dependent kinase 4 (Homo sapiens) (UniProt P11802). The conditions noted are these: at 0.1 µM.
Chain of Cyclin-dependent kinase 4 (Homo sapiens) (P11802 whole entry): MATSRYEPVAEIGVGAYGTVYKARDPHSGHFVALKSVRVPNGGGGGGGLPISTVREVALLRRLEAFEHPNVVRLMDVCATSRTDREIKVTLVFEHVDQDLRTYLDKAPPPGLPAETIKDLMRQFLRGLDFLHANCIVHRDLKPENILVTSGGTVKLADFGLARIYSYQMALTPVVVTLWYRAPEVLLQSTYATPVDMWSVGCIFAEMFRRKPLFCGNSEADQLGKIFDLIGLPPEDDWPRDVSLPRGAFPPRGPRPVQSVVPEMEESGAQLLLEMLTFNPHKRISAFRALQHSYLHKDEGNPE
For assay [13] the target is unchanged. To be noted: at 1 µM.
Assay [14] concerns the target Cyclin-dependent kinase 5 (Homo sapiens) (UniProt Q00535). To be noted: at 0.1 µM.
Assay [15] has the same target. To be noted: at 1 µM.
Assay [16] concerns the target Cyclin-dependent kinase 6 (Homo sapiens) (UniProt Q00534). The conditions noted are these: at 0.1 µM.
Assay [17] shares this target. To be noted: at 1 µM.
Assay [18] concerns the target Dual specificity protein kinase CLK2 (Homo sapiens) (UniProt P49760). To be noted: at 0.1 µM.
The target is the same in assay [19]. To be noted: at 1 µM.
In assay [20] the target is Dual specificity protein kinase CLK3 (Homo sapiens) (UniProt P49761). The conditions noted are these: at 0.1 µM.
Chain of Dual specificity protein kinase CLK3 (Homo sapiens) (P49761 whole entry, looked up): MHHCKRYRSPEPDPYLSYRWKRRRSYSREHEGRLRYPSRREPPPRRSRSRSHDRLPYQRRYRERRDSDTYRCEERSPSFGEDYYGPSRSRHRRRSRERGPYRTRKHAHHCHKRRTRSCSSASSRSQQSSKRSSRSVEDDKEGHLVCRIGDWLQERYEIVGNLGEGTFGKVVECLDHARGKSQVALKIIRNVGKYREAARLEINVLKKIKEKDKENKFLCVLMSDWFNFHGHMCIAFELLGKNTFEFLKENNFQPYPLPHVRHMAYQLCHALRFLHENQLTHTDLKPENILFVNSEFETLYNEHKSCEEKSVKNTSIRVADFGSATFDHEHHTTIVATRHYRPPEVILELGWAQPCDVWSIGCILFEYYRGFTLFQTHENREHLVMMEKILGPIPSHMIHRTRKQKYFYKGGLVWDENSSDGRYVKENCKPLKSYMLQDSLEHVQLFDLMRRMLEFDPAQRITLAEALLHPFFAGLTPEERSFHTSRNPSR

Chain of Casein kinase I isoform gamma-3 (Homo sapiens) (Q9Y6M4 whole entry, looked up, canonical isoform): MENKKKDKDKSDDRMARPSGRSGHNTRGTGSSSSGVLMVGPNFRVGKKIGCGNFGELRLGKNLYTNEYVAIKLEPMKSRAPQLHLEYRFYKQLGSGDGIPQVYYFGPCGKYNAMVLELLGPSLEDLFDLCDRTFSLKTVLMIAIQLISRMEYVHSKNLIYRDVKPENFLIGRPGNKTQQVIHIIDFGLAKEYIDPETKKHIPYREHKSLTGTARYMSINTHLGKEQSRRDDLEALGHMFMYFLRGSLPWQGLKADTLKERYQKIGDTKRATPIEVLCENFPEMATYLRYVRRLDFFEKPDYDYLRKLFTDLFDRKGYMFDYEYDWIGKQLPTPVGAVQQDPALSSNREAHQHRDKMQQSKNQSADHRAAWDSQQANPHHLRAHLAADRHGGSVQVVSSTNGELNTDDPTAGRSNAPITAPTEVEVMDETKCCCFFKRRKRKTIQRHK
Chain of Dual specificity protein kinase CLK2 (Homo sapiens) (P49760 whole entry, looked up): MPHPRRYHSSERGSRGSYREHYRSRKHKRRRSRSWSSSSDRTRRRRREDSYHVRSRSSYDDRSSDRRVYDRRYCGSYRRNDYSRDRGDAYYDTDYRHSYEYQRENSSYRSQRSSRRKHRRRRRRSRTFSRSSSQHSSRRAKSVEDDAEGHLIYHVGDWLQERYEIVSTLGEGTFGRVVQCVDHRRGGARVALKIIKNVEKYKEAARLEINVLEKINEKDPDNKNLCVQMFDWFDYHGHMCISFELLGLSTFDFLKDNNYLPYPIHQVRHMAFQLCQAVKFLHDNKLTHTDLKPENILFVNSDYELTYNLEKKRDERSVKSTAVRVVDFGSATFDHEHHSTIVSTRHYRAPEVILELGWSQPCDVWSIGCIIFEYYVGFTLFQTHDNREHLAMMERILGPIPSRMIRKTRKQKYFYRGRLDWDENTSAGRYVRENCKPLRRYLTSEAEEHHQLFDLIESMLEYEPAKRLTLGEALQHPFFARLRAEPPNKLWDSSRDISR
Chain of Cyclin-dependent kinase 1 (Homo sapiens) (P06493 whole entry, looked up): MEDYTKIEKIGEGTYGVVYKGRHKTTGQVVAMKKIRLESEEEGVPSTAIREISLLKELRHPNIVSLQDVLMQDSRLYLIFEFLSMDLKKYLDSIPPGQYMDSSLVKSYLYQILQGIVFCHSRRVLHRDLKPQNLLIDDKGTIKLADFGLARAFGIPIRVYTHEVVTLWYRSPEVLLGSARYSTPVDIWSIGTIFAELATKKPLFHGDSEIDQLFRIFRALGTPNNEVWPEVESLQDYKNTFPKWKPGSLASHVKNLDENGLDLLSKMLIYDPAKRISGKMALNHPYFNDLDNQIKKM
Chain of Cyclin-dependent kinase 5 (Homo sapiens) (Q00535 whole entry, looked up): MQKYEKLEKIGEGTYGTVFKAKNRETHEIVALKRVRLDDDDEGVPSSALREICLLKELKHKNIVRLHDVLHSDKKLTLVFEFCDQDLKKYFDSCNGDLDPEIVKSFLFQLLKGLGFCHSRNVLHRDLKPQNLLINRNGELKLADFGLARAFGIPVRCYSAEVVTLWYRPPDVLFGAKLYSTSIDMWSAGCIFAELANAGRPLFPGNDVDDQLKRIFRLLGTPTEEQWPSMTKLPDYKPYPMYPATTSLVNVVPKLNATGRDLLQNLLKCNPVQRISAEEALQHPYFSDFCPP
Chain of Cyclin-dependent kinase 6 (Homo sapiens) (Q00534 whole entry): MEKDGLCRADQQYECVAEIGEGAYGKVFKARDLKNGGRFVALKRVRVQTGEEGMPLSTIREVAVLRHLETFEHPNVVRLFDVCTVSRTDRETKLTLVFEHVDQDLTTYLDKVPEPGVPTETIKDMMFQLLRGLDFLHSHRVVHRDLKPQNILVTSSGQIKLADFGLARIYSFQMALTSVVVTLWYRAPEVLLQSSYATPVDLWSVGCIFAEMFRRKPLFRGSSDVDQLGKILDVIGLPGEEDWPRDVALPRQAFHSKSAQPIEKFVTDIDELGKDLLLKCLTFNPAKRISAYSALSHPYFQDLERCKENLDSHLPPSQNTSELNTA
Chain of Casein kinase I isoform gamma-2 (Homo sapiens) (P78368 whole entry, looked up, canonical isoform): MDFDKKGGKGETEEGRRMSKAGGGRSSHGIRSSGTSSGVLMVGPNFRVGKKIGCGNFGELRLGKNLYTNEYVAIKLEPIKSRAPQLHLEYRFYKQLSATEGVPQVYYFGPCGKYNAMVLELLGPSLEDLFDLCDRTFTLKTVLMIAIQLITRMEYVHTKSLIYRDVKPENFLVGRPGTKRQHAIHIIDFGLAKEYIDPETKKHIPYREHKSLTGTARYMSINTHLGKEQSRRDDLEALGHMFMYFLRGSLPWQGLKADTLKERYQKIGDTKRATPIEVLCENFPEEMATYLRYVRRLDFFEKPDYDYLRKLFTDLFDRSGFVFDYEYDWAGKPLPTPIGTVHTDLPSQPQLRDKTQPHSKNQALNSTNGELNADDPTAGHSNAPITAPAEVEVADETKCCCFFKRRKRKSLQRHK

For orientation: inhibition means the change of the read-out against control, counted positive when it falls. For the compound `CC(C)(CO)CNC(=O)c1ccc2c(c1)/C(=N/Nc1ccc(S(N)(=O)=O)cc1)C(=O)N2`, the inhibition worked out at 3.6% in [1]; 1.31% in assay [2]; 8.37% in [3]; 37.2% in assay [4]; 74.8% in assay [5]; 87.3% in assay [6]. Besides, the inhibition in [7] is 93.6%; in assay [8], 68.4%; in assay [9] it was 81.2%; in assay [10] it was 48.5%; in assay [11] it was 88.5%; in assay [12], 13.6%. For the same compound, the inhibition in assay [13] is 54.6%; in assay [14] it was 40.6%; in assay [15] it was 75.1%; in [16] it was 9.84%; in assay [17] it was 59.1%; in [18], 11.8%. Besides, the inhibition in [19] was 61.9%; in assay [20], -0.48%.

As for `Fc1ccc(-c2cc(-c3c[nH]nc3-c3ccccn3)ccn2)cc1`, the inhibition in assay [1] is 6.19%; in assay [2], 4.09%; in [3] it was 6.73%; in [4] it was 0.86%; in assay [5], -0.63%; in [6] it was 2.51%. In addition, the inhibition in assay [7] is 5.92%; in [8] it was 2.72%; in assay [9] it was 3.29%; in [10] it was 2.03%; in assay [11] it was -1.83%; in [12], 1.98%. Besides, the inhibition is 1.18% in assay [13]; -0.24% in assay [14]; -1.54% in assay [15]; -0.57% in assay [16]; 2.29% in assay [17]; 2.53% in assay [18]. Moreover, the inhibition in [19] worked out at 2.71%; in assay [20], 1.32%.

With `COc1ccc(-c2cc3c(N)ncnc3o2)cc1`, the inhibition in assay [1] was -0.54%; in assay [2] it was -0.97%; in assay [3], 0.61%; in assay [4] it was 2.33%; in assay [5], 6.06%; in [6], 1.51%. Besides, the inhibition in [7] was 2.69%; in assay [8] it was 1.72%; in assay [9], 5.09%; in assay [10], 0.47%; in assay [11], 1.68%; in assay [12], 0.18%. Moreover, the inhibition in [13] was 3.35%; in [14] it was 1.53%; in assay [15] it was 5.3%; in [16] it was -1.4%; in assay [17], 2.82%; in [18], 0.46%. The inhibition came out at 2.78% in [19] and 0.59% in [20].

As to `Fc1ccc(-c2nn3ncccc3c2-c2ccnc(Nc3ccc4c(c3)OCCO4)n2)cc1`, the inhibition in assay [1] was found to be 61.6%; in assay [2] it was 23.9%; in assay [3] it was 76.1%; in [4], 0.14%; in assay [5], 0.65%; in assay [6] it was 1.25%. For the same compound, the inhibition was 3.7% in assay [7]; 2.71% in [8]; 2.76% in assay [9]; 3.59% in assay [10]; -2.65% in assay [11]; 1.89% in assay [12]. For the same compound, the inhibition is 1.86% in [13]; 0.45% in assay [14]; 0.21% in [15]; -2.15% in assay [16]; 2.72% in [17]; 1.15% in assay [18]. Further, the inhibition in [19] is 1.21%; in assay [20], 1.15%.

With `NS(=O)(=O)c1ccc(N/N=C2\C(=O)Nc3ccc4ncccc4c32)cc1`, the inhibition in assay [1] worked out at 7.05%; in assay [2] it was 1.94%; in assay [3] it was 12.7%; in assay [4] it was 61.3%; in [5] it was 80.5%; in assay [6], 93.4%. The inhibition in assay [7] was 86.6%; in assay [8] it was 83.1%; in assay [9] it was 84.3%; in assay [10], 79.7%; in assay [11], 99.2%; in assay [12], 48%. Also, the inhibition in assay [13] amounted to 76.2%; in assay [14], 79%; in assay [15] it was 83.4%; in assay [16] it was 53.5%; in assay [17], 81.4%; in assay [18], 19.3%. In addition, the inhibition came out at 72.3% in assay [19] and 2.36% in [20].

For `N#Cc1c(NC(=O)CN2CCOCC2)sc2c1CCCC2`, the inhibition in assay [1] worked out at 6.04%; in assay [2] it was 4.84%; in [3], 6.07%; in assay [4] it was 4.8%; in [5], 4.23%; in assay [6], 3.4%. For the same compound, the inhibition came to 4.28% in assay [7]; 6.96% in assay [8]; 8.06% in assay [9]; 5.84% in assay [10]; 0.79% in [11]; 6.39% in [12]. For the same compound, the inhibition in [13] was determined as 5.4%; in assay [14] it was 4.75%; in assay [15], 5.34%; in assay [16] it was 5.33%; in [17] it was 7.63%; in assay [18] it was 1.09%. In addition, the figures for the inhibition in assay [19] and in [20] were 2.7% and 4.98%, respectively.

Take `CNC(=O)c1cc(-c2ccc(F)cc2)cc(-c2ccc(S(=O)(=O)N3CCCC3)cc2)c1N`: the inhibition is 2.38% in [1]; 3.27% in assay [2]; 0.61% in assay [3]; -0.56% in assay [4]; 1.19% in [5]; 1% in assay [6]. In addition, the inhibition in assay [7] is 1.91%; in assay [8], 2.41%; in [9], 3.39%; in assay [10], -1.31%; in assay [11], -2.51%; in assay [12], 1.65%. Further, the inhibition was 2.17% in assay [13]; 0.12% in [14]; 1.55% in [15]; -2.1% in assay [16]; -3.59% in [17]; 1.77% in [18]. Also, the inhibition stood at 2.42% in [19] and 0.69% in assay [20].

As to `CCn1cc(-c2ccnc3[nH]ccc23)c(-c2cccc(NC(=O)Nc3ccc(OCc4ccccc4)cc3)c2)n1`, the inhibition in [1] was 1.8%; in [2] it was -0.46%; in assay [3], 0.79%; in assay [4], 0.04%; in [5], 0.38%; in [6], -0.95%. The inhibition in [7] is -1.61%; in assay [8], -0.54%; in [9], -2.22%; in [10], 0.47%; in assay [11], -2.23%; in assay [12], 1.32%. The inhibition in [13] is -0.47%; in [14] it was -0.05%; in assay [15] it was -0.93%; in assay [16] it was -2.8%; in assay [17], -4.5%; in [18], -0.56%. Also, the inhibition in assay [19] is -2.09%; in assay [20] it was -0.94%.
